Active and inactive are the calls of the source. Unless noted, no rule for the calls is given here.
Legend:
[1] = resazurin metabolic signal in HepG2 cells – cell-based, resazurin fluorescence, 24 h, PK04 Diversity Set, profiling panel (AID 1172); details: HepG2 viability, higher = more signal
[2] = budding yeast growth changes without added modifier – OD600, strain BY4716, 24 h, basal condition, primary screen (AID 1173); details: S. cerevisiae BY4716 growth, OD600, 24 h; higher = more signal, called active from +8 up or from −8 down
[3] = viability profiling in MM1S myeloma cells – cell-based, resazurin fluorescence, basal, 24 h, PK04 Diversity Set, profiling panel (AID 1174); details: higher = more signal, called active from +8 up or from −8 down;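 also: MM1S multiple myeloma cell line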
[4] = target: Dihydroorotate dehydrogenase (quinone), mitochondrial (Plasmodium falciparum (isolate 3D7)) (UniProt Q08210); assay: inhibition of P. falciparum DHODH – biochemical, C-terminal His tag, absorbance 600 nm, primary screen (AID 1175); details: PfDHODH enzyme, DCIP absorbance 600 nm; higher = more signal, called active from +8 up or from −8 down;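 also: recombinant parasite enzyme with a five histidine tag at its C terminus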
[5] = inhibition of PAO1 biofilm formation – strain PAO1, LB-PBS medium, absorbance 600 nm, primary screen (AID 1176); details: P. aeruginosa PAO1 growth/biofilm, A600, 12 h; higher = more signal
[6] = growth modulation of vineyard yeast isolate – strain RM11-1a, OD600, basal, 24 h, primary screen (AID 1177);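 also: cultures grown under basal conditions with no added stressor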; details: S. cerevisiae RM11-1a growth, OD600, 24 h; higher = more signal, called active from +8 up or from −8 down
[7] = growth of efflux-deficient E. coli DRC39 – strain DRC39, OD650, 24 h, E. coli filamentation inducers, primary screen (AID 1178);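 also: growth measured as culture turbidity by optical density at 650 nm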; details: E. coli DRC39 acrAB, higher = more signal, called active from +8 up or from −8 down
[8] = growth of efflux-deficient E. coli DRC39 – strain DRC39, OD650, 48 h, E. coli filamentation inducers, primary screen (AID 1179);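 also: screen aims at cell division blockers that make cells filament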; details: E. coli DRC39 delta-acrAB growth, higher = more signal, called active from +8 up or from −8 down
[9] = viability profiling in RPMI8226 myeloma cells – cell-based, resazurin fluorescence, basal, 24 h, PK04 Diversity Set, profiling panel (AID 1180); details: higher = more signal;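 also: RPMI8826 multiple myeloma cell line at 5000 cells per well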
[10] = target: E3 ubiquitin-protein ligase XIAP (Homo sapiens) (UniProt P98170); assay: small molecules binding XIAP protein – biophysical, small-molecule microarray, fluorescence 635 nm, primary screen (AID 1181); details: higher = more signal;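 also: score merges 667 nm emission and signal to noise over triplicate slides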
[11] = tested on: XIP peptide (Xip251-270) binding; assay: XIP fragment 251-270 binding compounds – biochemical, small-molecule microarray, fluorescence 635/667 nm, 0.1 µg/mL protein, primary screen (AID 1182); details: fluorescent protein binding, 635 nm, higher = more signal, called active from +8 up or from −8 down
XIP peptide (Xip251-270) = assay: compounds binding XIP fragment 251-270 – biochemical, small-molecule microarray, fluorescence 635/667 nm, 0.5 µg/mL protein, primary screen (AID 1183); details: fluorescence 635 nm, higher = more signal
[12] = blood-stage malaria parasite viability loss – strain 3D7, DAPI fluorescence, 100 nL, primary screen (AID 1184);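 also: parasites grown inside human red blood cells in medium with human serum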; details: P. falciparum 3D7 growth, 3 d, higher = more signal
[13] = target: Homeobox protein Hox-A13 (Mus musculus) (UniProt Q62424); assay: disruptors of Hoxa13 oligonucleotide interaction – biochemical, fluorescence polarization, labeled oligonucleotide, primary screen (AID 1185); details: Hoxa13:DNA binding, 15 min, higher = more signal, called active from +8 up or from −8 down
[14] = blockers of DNA damage checkpoint Chk1 activation – imaging, HeLa, hydroxyurea, phospho-Chk1 antibody, percent positive cells, primary screen (AID 1186); details: hydroxyurea-induced phospho-Chk1 immunofluorescence imaging, higher = more signal
[15] = blockers of DNA damage checkpoint Chk1 activation – imaging, HeLa, hydroxyurea, phospho-Chk1 nuclear intensity, primary screen (AID 1187); details: hydroxyurea-induced phospho-Chk1 immunofluorescence imaging, higher = more signal

Homeobox protein Hox-A13 (Mus musculus), sequence (Q62424 whole entry, looked up): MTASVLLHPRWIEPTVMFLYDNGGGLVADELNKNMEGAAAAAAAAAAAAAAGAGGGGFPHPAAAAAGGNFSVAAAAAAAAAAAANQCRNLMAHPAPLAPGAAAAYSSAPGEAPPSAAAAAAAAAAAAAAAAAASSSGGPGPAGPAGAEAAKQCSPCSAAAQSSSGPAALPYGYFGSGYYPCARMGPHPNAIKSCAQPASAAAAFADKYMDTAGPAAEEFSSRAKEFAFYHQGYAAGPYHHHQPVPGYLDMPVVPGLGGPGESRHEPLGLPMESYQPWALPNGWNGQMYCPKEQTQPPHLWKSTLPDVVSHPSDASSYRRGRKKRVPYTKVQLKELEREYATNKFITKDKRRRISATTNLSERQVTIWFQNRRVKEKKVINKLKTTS
E3 ubiquitin-protein ligase XIAP (Homo sapiens), sequence (P98170 whole entry, looked up, the tested form may be a part): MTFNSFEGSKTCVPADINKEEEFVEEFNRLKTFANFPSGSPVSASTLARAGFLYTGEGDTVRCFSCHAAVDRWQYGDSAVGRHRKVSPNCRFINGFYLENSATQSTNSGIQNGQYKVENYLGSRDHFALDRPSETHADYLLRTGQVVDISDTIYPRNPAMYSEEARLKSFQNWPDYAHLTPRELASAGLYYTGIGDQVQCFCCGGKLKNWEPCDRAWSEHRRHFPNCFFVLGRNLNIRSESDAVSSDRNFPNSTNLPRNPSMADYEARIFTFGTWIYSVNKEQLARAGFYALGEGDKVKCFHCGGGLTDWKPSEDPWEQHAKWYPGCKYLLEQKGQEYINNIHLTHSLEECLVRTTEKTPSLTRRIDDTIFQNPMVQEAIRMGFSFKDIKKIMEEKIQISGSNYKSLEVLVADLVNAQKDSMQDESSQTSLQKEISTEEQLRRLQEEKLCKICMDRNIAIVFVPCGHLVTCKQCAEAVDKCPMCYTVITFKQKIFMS
Dihydroorotate dehydrogenase (quinone), mitochondrial (Plasmodium falciparum (isolate 3D7)), sequence (Q08210 whole entry, looked up): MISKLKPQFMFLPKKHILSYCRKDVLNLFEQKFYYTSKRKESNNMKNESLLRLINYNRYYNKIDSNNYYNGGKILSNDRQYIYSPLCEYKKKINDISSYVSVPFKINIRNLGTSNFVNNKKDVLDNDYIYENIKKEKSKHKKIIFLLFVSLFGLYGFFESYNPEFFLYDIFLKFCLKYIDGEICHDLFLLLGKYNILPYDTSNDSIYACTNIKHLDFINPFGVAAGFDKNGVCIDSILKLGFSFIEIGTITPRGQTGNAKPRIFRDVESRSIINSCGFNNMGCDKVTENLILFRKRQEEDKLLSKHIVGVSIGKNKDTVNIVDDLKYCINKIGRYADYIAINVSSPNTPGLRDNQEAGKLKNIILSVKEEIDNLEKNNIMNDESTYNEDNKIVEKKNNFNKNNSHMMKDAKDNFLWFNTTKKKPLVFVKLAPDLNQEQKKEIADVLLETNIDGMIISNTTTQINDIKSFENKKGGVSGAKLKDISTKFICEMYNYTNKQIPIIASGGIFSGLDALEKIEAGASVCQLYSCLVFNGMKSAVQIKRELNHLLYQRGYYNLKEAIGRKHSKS

SMILES: COc1ccc([Si](C)(C)[C@H]2[C@H](CC(=O)N3CCC[C@H]3CO)O[C@@]3(C(=O)N(Cc4cccc(N5C(=O)COc6ccccc65)c4)c4ccccc43)[C@@H]2C)cc1
- z-score [1]: -0.58
- z-score [2]: -1.16 (inactive)
- z-score [3]: -0.986 (inactive)
- composite z-score [4]: -3.33 (inactive)
- z-score [5]: 1.85 (inactive)
- z-score [6]: -1.74 (inactive)
- z-score [7]: 1.21 (inactive)
- z-score [8]: 1.32 (inactive)
- z-score [9]: -0.524
- composite z-score [10]: -0.0795
- composite z-score [11]: 0.422 (inactive)
- composite z-score (XIP peptide (Xip251-270)): 0.74
- z-score [12]: -1.56
- z-score [13]: -3.12 (inactive)
- z-score [14]: 0.0942 (inactive)
- z-score [15]: 0.728 (inactive)

SMILES: O=C1NC(=O)C2C1C=CC(C(O)Cc1ccccc1)N2Nc1ccccn1 (centres undefined)
- z-score [1]: -0.507
- z-score [2]: 0.424 (inactive)
- z-score [3]: -0.164 (inactive)
- composite z-score [4]: 0.195 (inactive)
- z-score [5]: -0.118 (inactive)
- z-score [6]: -0.979 (inactive)
- z-score [7]: 0.374 (inactive)
- z-score [8]: 1.42 (inactive)
- z-score [9]: -0.448
- composite z-score [10]: -0.136
- composite z-score [11]: -0.0757 (inactive)
- composite z-score (XIP peptide (Xip251-270)): 0.804
- z-score [12]: 0.396
- z-score [13]: -3.75 (inactive)
- z-score [14]: -0.349 (inactive)
- z-score [15]: -0.306 (inactive)

SMILES: CCCCCCc1nc(CCCc2cc3c(c(CCCCCC)n2)[Si](C(C)C)(C(C)C)O[C@H]3c2ccccc2)cc2c1[Si](C(C)C)(C(C)C)O[C@H]2c1ccccc1
- z-score [1]: 0.0054
- z-score [2]: 1.33 (inactive)
- z-score [3]: -0.582 (inactive)
- composite z-score [4]: -0.347 (inactive)
- z-score [5]: 0.0793 (inactive)
- z-score [6]: -0.879 (inactive)
- z-score [7]: -0.631 (inactive)
- z-score [8]: -0.981 (inactive)
- z-score [9]: -0.465
- composite z-score [10]: -0.117
- composite z-score [11]: 0.285 (inactive)
- composite z-score (XIP peptide (Xip251-270)): -0.307
- z-score [12]: -0.607
- z-score [13]: -2.79 (inactive)
- z-score [14]: -0.0972 (inactive)
- z-score [15]: -0.202 (inactive)

SMILES: C[N+](C)(C)CCCCCCNC(=O)[C@@H]1C[C@@H]2C(=O)N3CCC[C@H]3C(=O)N2[C@@H]1c1cccc(OCCO)c1
- z-score [1]: 2.14
- z-score [2]: -0.887 (inactive)
- z-score [3]: 0.984 (inactive)
- composite z-score [4]: -1.83 (inactive)
- z-score [5]: 0.808 (inactive)
- z-score [6]: -0.183 (inactive)
- z-score [7]: 0.0995 (inactive)
- z-score [8]: -0.514 (inactive)
- z-score [9]: -0.245
- composite z-score [10]: -0.0655
- composite z-score [11]: -0.113 (inactive)
- composite z-score (XIP peptide (Xip251-270)): 0.697
- z-score [12]: -0.204
- z-score [13]: -4.95 (inactive)
- z-score [14]: -0.173 (inactive)
- z-score [15]: -0.0252 (inactive)

SMILES: COCCCNC(=O)[C@@]1(Sc2ccc(C)cc2)CC(=O)N(Cc2ccccc2)[C@@H]1c1ccc(CO)cc1I
- z-score [1]: 0.121
- z-score [2]: -3.62 (inactive)
- z-score [3]: -2.46 (inactive)
- composite z-score [4]: -0.666 (inactive)
- z-score [5]: -0.549 (inactive)
- z-score [6]: -1.02 (inactive)
- z-score [7]: 0.283 (inactive)
- z-score [8]: 0.264 (inactive)
- z-score [9]: -1.78
- composite z-score [10]: 0.106
- composite z-score [11]: -0.453 (inactive)
- composite z-score (XIP peptide (Xip251-270)): 0.423
- z-score [12]: -0.0893
- z-score [13]: -2.08 (inactive)
- z-score [14]: 0.442 (inactive)
- z-score [15]: 1.03 (inactive)

SMILES: CN(C)C(=O)[C@@]1(Cc2ccccc2)N=C(c2ccc(OCCCO)cc2)O[C@H]1c1ccccc1CN=[N+]=[N-]
- z-score [1]: -0.412
- z-score [2]: -0.618 (inactive)
- z-score [3]: -1.23 (inactive)
- composite z-score [4]: 0.519 (inactive)
- z-score [5]: 0.535 (inactive)
- z-score [6]: -0.112 (inactive)
- z-score [7]: -0.0193 (inactive)
- z-score [8]: -0.139 (inactive)
- z-score [9]: -1.23
- composite z-score [10]: 0.215
- composite z-score [11]: 2.74 (inactive)
- composite z-score (XIP peptide (Xip251-270)): 0.746
- z-score [12]: -2.11
- z-score [13]: -1.69 (inactive)
- z-score [14]: 0.264 (inactive)
- z-score [15]: 0.492 (inactive)

SMILES: COc1ccc([Si](C)(C)[C@@H]2[C@@H](CC(=O)N3CCC[C@H]3CO)O[C@]3(C(=O)N(Cc4cccc(N5CCC5=O)c4)c4ccccc43)[C@H]2C)cc1
- z-score [1]: -1.1
- z-score [2]: -0.0905 (inactive)
- z-score [3]: -2.64 (inactive)
- composite z-score [4]: -3.15 (inactive)
- z-score [5]: 1.19 (inactive)
- z-score [6]: 1.03 (inactive)
- z-score [7]: 0.52 (inactive)
- z-score [8]: 0.388 (inactive)
- z-score [9]: -3.51
- composite z-score [10]: -0.152
- composite z-score [11]: 1.07 (inactive)
- composite z-score (XIP peptide (Xip251-270)): 0.824
- z-score [12]: -0.744
- z-score [13]: -2.64 (inactive)
- z-score [14]: -0.532 (inactive)
- z-score [15]: 0.535 (inactive)

SMILES: CO[C@H]1O[C@H](CO)[C@@H](OC(=O)Nc2ccc(C#N)cc2)[C@H](OC(=O)c2cc3ccccc3[nH]2)[C@H]1OC(=O)c1cc2ccccc2[nH]1
- z-score [1]: -0.115
- z-score [2]: -1.05 (inactive)
- z-score [3]: -1.76 (inactive)
- composite z-score [4]: -1.68 (inactive)
- z-score [5]: 1.63 (inactive)
- z-score [6]: -1.67 (inactive)
- z-score [7]: 2.96 (inactive)
- z-score [8]: 2.93 (inactive)
- z-score [9]: -1.7
- composite z-score [10]: -0.0448
- composite z-score [11]: 2.37 (inactive)
- composite z-score (XIP peptide (Xip251-270)): 0.875
- z-score [12]: -1.96
- z-score [13]: -2.26 (inactive)
- z-score [14]: -0.487 (inactive)
- z-score [15]: -0.52 (inactive)

SMILES: COC(=O)[C@@]1(Cc2ccc(F)cc2)[C@H]2c3cc(C(=O)N(C)C)n(Cc4ccc(OC)c(OC)c4)c3C[C@H]2CN1C(=O)c1ccccc1
- z-score [1]: -1.05
- z-score [2]: -0.0211 (inactive)
- z-score [3]: -1.8 (inactive)
- composite z-score [4]: -3.71 (inactive)
- z-score [5]: 3.14 (inactive)
- z-score [6]: 0.348 (inactive)
- z-score [7]: -0.252 (inactive)
- z-score [8]: -1.45 (inactive)
- z-score [9]: -0.484
- composite z-score [10]: 0.276
- composite z-score [11]: 0.316 (inactive)
- composite z-score (XIP peptide (Xip251-270)): 0.835
- z-score [12]: -1.03
- z-score [13]: -3.65 (inactive)
- z-score [14]: 0.427 (inactive)
- z-score [15]: 0.753 (inactive)

Reference: PubChem BioAssay
